Source: the supplement of paper PMC6411743
± gives the standard deviation of the averaged measurements. The full data set covers some 5,400 targets. This sample favours those with the largest changes.

Compound: Nc1nc2c(ncn2[C@@H]2O[C@H](COP(=O)(O)OP(=O)(O)OP(=O)(O)O)[C@@H](O)[C@H]2O)c(=O)[nH]1 [guanosine triphosphate]
Test: NP40-soluble protein abundance relative to vehicle (solubility fold change) (ratio); higher = more soluble protein in presence of GTP
In short: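 Jurkat crude lysate prepared with a Dounce homogeniser was treated at eight concentrations spanning 0.1 to 10 mM, 10 min at room temperature then 3 min at 37 °C. Solubilisation with 0.8% NP40 and benzonase and ultracentrifugation preceded TMT labelling of the supernatant for LC-MS/MS. Fold change against the detergent-processed vehicle was determined per replicate from vsn-normalised intensities, across three independent experiments.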

UniProt Q2M389, sequence (Q2M389 whole entry, one chain of several): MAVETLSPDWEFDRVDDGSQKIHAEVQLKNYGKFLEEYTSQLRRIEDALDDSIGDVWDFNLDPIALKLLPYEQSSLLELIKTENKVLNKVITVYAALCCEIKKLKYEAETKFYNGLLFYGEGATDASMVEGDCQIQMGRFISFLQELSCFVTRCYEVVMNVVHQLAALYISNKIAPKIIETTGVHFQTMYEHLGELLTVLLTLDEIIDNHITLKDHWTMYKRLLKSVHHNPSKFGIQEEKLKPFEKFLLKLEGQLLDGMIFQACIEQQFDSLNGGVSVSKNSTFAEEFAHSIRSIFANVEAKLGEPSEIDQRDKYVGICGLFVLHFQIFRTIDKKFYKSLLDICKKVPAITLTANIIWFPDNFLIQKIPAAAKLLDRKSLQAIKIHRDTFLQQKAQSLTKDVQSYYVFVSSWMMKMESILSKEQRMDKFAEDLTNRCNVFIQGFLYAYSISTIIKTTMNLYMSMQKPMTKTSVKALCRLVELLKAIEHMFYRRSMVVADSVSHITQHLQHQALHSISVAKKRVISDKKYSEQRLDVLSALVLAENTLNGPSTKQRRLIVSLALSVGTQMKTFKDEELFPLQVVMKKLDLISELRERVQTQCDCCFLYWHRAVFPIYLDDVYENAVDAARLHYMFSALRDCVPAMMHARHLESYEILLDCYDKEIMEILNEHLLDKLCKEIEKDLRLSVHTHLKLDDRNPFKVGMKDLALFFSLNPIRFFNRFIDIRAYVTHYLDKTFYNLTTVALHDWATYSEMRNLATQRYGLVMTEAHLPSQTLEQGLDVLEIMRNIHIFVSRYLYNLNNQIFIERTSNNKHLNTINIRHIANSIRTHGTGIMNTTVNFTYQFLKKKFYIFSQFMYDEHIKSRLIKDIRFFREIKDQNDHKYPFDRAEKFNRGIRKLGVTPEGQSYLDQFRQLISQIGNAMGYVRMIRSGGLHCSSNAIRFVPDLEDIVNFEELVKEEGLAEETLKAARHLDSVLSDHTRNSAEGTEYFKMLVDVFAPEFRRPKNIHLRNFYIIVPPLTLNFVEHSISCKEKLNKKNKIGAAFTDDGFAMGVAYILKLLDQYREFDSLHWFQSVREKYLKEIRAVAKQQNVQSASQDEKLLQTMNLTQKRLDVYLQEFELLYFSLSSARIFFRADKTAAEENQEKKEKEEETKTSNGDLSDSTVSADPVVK
UniProt Q9BZL6, sequence (Q9BZL6 whole entry, one chain of several): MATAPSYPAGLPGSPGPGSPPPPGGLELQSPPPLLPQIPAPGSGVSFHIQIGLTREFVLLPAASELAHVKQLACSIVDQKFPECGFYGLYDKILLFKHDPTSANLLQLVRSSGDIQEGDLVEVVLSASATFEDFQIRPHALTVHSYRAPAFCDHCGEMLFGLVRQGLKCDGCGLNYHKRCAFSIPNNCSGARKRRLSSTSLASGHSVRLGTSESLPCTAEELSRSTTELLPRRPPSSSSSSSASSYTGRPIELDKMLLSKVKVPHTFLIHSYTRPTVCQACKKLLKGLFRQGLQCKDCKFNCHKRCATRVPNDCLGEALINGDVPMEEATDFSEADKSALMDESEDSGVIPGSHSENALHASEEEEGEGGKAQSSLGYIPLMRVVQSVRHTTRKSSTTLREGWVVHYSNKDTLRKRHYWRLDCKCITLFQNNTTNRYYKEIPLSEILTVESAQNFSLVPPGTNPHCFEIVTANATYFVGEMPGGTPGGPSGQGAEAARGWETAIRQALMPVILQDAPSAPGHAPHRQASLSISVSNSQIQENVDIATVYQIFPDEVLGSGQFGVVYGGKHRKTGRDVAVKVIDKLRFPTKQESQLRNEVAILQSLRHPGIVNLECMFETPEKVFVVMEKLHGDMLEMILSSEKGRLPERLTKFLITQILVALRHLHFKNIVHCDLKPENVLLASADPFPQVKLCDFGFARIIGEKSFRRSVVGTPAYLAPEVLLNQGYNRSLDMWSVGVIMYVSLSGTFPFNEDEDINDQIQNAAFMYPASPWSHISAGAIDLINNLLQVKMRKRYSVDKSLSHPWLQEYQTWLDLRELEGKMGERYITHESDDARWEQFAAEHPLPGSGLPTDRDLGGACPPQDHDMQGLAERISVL
UniProt Q9H4A3, sequence (Q9H4A3 whole entry, looked up, one chain of several): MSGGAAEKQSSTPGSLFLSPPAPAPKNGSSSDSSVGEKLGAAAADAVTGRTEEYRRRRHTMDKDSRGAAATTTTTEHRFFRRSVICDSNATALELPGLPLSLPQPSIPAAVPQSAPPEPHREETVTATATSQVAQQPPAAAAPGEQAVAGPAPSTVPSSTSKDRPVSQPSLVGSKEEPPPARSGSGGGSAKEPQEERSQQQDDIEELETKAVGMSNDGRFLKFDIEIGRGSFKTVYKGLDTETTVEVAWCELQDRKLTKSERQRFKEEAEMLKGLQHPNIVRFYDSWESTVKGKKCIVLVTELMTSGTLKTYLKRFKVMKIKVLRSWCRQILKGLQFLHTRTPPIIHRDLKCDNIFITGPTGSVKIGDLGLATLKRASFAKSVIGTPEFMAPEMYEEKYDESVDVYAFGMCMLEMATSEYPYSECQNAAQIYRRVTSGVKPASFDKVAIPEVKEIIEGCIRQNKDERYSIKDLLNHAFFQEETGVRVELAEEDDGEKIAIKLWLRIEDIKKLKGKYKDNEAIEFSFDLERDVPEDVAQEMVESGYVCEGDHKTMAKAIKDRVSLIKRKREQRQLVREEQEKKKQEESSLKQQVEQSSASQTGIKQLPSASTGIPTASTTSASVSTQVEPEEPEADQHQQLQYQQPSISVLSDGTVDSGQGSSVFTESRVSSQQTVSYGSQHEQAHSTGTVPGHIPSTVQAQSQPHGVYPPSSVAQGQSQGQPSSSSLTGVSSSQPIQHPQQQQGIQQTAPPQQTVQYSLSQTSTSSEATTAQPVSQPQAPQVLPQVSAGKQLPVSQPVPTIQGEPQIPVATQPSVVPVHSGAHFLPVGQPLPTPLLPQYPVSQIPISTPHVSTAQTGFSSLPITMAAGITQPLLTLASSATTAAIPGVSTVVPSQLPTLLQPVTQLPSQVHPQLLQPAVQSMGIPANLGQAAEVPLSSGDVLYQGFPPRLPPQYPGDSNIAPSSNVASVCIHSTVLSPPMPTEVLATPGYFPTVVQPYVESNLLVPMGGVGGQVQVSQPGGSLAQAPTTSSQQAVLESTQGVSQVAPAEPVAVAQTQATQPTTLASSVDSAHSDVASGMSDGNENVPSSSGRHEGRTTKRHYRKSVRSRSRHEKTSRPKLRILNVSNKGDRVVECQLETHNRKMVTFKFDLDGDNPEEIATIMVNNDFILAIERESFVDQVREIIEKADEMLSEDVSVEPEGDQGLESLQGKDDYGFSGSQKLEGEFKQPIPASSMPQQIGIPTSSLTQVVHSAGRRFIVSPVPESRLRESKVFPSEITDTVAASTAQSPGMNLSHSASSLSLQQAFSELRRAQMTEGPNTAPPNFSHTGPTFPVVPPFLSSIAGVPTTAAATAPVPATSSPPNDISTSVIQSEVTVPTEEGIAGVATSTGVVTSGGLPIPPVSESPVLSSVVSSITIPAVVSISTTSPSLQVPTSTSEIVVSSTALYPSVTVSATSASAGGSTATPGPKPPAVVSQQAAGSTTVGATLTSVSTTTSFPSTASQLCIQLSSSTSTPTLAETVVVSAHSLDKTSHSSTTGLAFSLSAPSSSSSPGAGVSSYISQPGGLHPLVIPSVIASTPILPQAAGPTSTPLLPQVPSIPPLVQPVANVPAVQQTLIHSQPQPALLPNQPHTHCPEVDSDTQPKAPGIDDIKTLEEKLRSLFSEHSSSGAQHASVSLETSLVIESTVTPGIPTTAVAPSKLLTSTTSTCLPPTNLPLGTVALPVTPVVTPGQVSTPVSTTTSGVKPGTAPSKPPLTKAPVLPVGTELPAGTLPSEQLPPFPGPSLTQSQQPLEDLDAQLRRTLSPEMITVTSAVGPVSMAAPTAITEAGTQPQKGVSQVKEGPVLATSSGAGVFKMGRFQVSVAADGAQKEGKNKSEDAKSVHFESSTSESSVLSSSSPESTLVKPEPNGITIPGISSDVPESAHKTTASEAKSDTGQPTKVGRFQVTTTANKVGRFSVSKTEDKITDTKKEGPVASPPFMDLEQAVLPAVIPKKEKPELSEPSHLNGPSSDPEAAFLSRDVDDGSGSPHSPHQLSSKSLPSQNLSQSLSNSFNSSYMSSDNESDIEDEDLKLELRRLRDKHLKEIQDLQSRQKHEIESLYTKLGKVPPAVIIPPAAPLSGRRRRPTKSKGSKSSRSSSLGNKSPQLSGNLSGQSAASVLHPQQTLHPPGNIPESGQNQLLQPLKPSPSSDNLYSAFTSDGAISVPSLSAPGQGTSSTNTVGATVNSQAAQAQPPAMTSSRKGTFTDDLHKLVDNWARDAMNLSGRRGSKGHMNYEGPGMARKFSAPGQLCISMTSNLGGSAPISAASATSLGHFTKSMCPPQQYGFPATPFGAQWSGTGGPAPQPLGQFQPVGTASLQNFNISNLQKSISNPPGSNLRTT
UniProt Q96CW1, sequence (Q96CW1 whole entry, one chain of several): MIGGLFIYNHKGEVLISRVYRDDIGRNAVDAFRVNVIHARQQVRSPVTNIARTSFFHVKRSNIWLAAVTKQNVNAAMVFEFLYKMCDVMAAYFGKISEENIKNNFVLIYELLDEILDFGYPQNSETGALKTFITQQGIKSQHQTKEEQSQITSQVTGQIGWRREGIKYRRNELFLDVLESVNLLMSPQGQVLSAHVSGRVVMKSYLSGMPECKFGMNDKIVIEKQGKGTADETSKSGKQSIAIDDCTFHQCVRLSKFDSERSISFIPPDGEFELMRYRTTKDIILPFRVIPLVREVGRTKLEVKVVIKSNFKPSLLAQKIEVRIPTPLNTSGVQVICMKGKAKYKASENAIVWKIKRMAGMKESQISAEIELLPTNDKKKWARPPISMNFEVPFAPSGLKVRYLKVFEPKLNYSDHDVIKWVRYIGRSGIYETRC
UniProt Q96B45, sequence (Q96B45 whole entry, looked up, one chain of several): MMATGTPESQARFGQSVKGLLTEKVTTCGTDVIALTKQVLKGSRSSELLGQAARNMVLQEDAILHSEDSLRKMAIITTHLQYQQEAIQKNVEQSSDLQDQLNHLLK

Target	NP40-soluble protein abundance (concentration: 0.1mM)	NP40-soluble protein abundance (concentration: 0.5mM)	NP40-soluble protein abundance (concentration: 1mM)	NP40-soluble protein abundance (concentration: 2mM)	NP40-soluble protein abundance (concentration: 4mM)	NP40-soluble protein abundance (concentration: 6mM)	NP40-soluble protein abundance (concentration: 8mM)	NP40-soluble protein abundance (concentration: 10mM)
F5GWT4|Q9H4A3|Q9H4A3-2|Q9H4A3-5|Q9H4A3-6|Q9H4A3-7 (UniProt Q9H4A3)	0.963 ± 0.058	0.99 ± 0.079	1 ± 0.081	0.96 ± 0.07	0.973 ± 0.061	0.978 ± 0.066	0.999 ± 0.074	0.994 ± 0.082
E7EPN9|Q9Y520|Q9Y520-4|Q9Y520-5|Q9Y520-7 (UniProt Q9Y520)	1.01 ± 0.02	1.01 ± 0.054	1.1 ± 0.063	1.14 ± 0.073	1.24 ± 0.057	1.36 ± 0.075	1.53 ± 0.14	1.7 ± 0.2
A0A087WTT6|P62273|P62273-2 (UniProt P62273)	0.92 ± 0.14	0.977 ± 0.14	1.16 ± 0.29	1.1 ± 0.19	0.953 ± 0.29	0.957 ± 0.27	0.663 ± 0.15	0.939 ± 0.29
B4DZG1|Q9Y483|Q9Y483-3|Q96G26|Q9Y483-2|Q9Y483-4 (UniProt Q9Y483)	1.11 ± 0.061	1.09 ± 0.032	1.16 ± 0.044	1.26 ± 0.074	1.4 ± 0.068	1.45 ± 0.095	1.64 ± 0.2	1.78 ± 0.18
B4DJL6|Q96SY0|B4DVT3|H3BRY6|Q96SY0-3|Q96SY0-4 (UniProt Q96SY0)	1.03 ± 0.049	1.03 ± 0.035	1.03 ± 0.064	1.07 ± 0.051	1.03 ± 0.058	1.09 ± 0.025	1.07 ± 0.086	1.05 ± 0.066
F8VU90|Q9NYL4|Q9NYL4-2 (UniProt Q9NYL4)	0.972 ± 0.06	0.968 ± 0.052	1.04 ± 0.018	1.03 ± 0.065	1.05 ± 0.033	0.996 ± 0.078	0.922 ± 0.041	0.995 ± 0.065
B4DTS2|Q9BZL6 (UniProt Q9BZL6)	1.02 ± 0.021	1.04 ± 0.034	0.992 ± 0.053	1.02 ± 0.055	1 ± 0.059	0.97 ± 0.031	0.946 ± 0.045	0.946 ± 0.033
A0A0B4J1R7|Q96B45 (UniProt Q96B45)	0.918 ± 0.15	0.977 ± 0.18	1.02 ± 0.17	1.09 ± 0.11	1.09 ± 0.24	1 ± 0.19	1.02 ± 0.12	1.06 ± 0.18
A0A087WY71|Q96CW1|Q96CW1-2 (UniProt Q96CW1)	1.09 ± 0.11	1.12 ± 0.17	0.947 ± 0.078	1.04 ± 0.16	1.04 ± 0.14	1.03 ± 0.13	0.941 ± 0.023	0.95 ± 0.09
A0A087WU64|A6NMQ1|P09884 (UniProt P09884)	1.06 ± 0.025	1.07 ± 0.035	1.01 ± 0.047	1.02 ± 0.057	1.01 ± 0.033	0.994 ± 0.028	1.01 ± 0.051	0.973 ± 0.029
C9IY68|C9J384|Q9BQ75|Q9BQ75-2 (UniProt Q9BQ75)	0.945 ± 0.058	1.03 ± 0.083	1.06 ± 0.071	1.1 ± 0.058	1.17 ± 0.069	1.22 ± 0.094	1.23 ± 0.12	1.31 ± 0.04
E9PCH4|Q8TEU7|Q8TEU7-4 (UniProt Q8TEU7+E9PCH4)	0.967 ± 0.021	0.9825 ± 0.0063	0.968 ± 0.023	0.96 ± 0.02	0.981 ± 0.016	0.969 ± 0.038	1.0058 ± 0.00029	0.9592 ± 0.0034
B4E1Q4|O14730|O14730-2 (UniProt O14730)	0.965 ± 0.1	1.03 ± 0.063	0.949 ± 0.081	0.921 ± 0.073	0.806 ± 0.037	0.77 ± 0.041	0.747 ± 0.08	0.704 ± 0.041
F5H8D7|P18887 (UniProt P18887)	0.976 ± 0.073	1.02 ± 0.085	1.04 ± 0.081	1 ± 0.1	1.03 ± 0.098	1.06 ± 0.1	1.13 ± 0.1	1.1 ± 0.12
C9JMV9|Q03154|Q03154-4 (UniProt Q03154+C9JMV9)	1.03 ± 0.012	1.03 ± 0.011	0.97 ± 0.078	0.924 ± 0.036	0.954 ± 0.019	0.933 ± 0.031	0.94 ± 0.05	0.956 ± 0.12
SMCHD1 (UniProt A6NHR9)	1.05 ± 0.04	1.06 ± 0.055	0.999 ± 0.029	1.03 ± 0.07	1.04 ± 0.056	1.04 ± 0.043	1.02 ± 0.051	1.01 ± 0.098
A0A087X256|Q2M389 (UniProt Q2M389)	1.04 ± 0.058	1.01 ± 0.097	0.973 ± 0.048	0.975 ± 0.028	0.957 ± 0.028	0.973 ± 0.044	1.02 ± 0.068	0.889 ± 0.024
E7EX48|P51957|P51957-3 (UniProt P51957)	1.01 ± 0.097	0.987 ± 0.21	0.961 ± 0.21	1.01 ± 0.2	0.986 ± 0.21	0.957 ± 0.23	0.985 ± 0.25	1.06 ± 0.25
A0A087WYN2|J3KSS7|Q9NZ52|Q9NZ52-4 (UniProt Q9NZ52)	0.909 ± 0.037	0.905 ± 0.087	0.957 ± 0.09	0.915 ± 0.13	0.92 ± 0.14	0.94 ± 0.16	0.921 ± 0.08	0.896 ± 0.057
E9PHG5|Q6UW02|Q6UW02-2 (UniProt Q6UW02)	1.1 ± 0.21	1.04 ± 0.17	1.01 ± 0.075	1.04 ± 0.061	0.955 ± 0.16	0.984 ± 0.14	0.882 ± 0.25	0.884 ± 0.14
F2Z3N7|C9JZ87|Q9NUM4 (UniProt Q9NUM4)	0.98 ± 0.036	0.932 ± 0.076	1.15 ± 0.077	1.06 ± 0.048	0.84 ± 0.18	0.949 ± 0.045	0.989 ± 0.051	0.969 ± 0.078
A0A0A0MRR7|P09234 (UniProt P09234)	1.06 ± 0.017	1.19 ± 0.068	1.25 ± 0.068	1.36 ± 0.052	1.33 ± 0.11	1.56 ± 0.097	1.71 ± 0.2	1.82 ± 0.24
B1AMS2|Q14141|Q14141-2|Q14141-4 (UniProt Q14141)	1.03 ± 0.053	0.998 ± 0.011	0.968 ± 0.062	0.9155 ± 0.0055	0.941 ± 0.054	0.921 ± 0.016	0.941 ± 0.1	0.857 ± 0.013
A0A087WSW9|A0A087WSY9|E9PIR7|F8W809|Q16881|Q16881-2|Q16881-3|Q16881-4|Q16881-5|Q16881-6 (UniProt Q16881)	0.99 ± 0.03	1.01 ± 0.041	0.918 ± 0.026	0.928 ± 0.049	0.88 ± 0.037	0.9 ± 0.041	0.847 ± 0.022	0.854 ± 0.059
A0A0A0MR85|Q03013 (UniProt Q03013)	1.08 ± 0.068	1.07 ± 0.067	1.04 ± 0.078	1.03 ± 0.14	0.929 ± 0.058	0.985 ± 0.071	1 ± 0.11	0.989 ± 0.14
F2Z2Y4|O00764|O00764-2 (UniProt O00764)	1 ± 0.072	1.01 ± 0.09	0.942 ± 0.055	0.918 ± 0.095	0.905 ± 0.071	0.91 ± 0.08	0.88 ± 0.063	0.868 ± 0.086
